We go through eleven compounds from the supplement of paper PMC7411640.

Molecules are shown by their SMILES. Counter-ions that a name gives are not always drawn.

This test deals with MDA-MB-468. Description: phospho-S6 immunofluorescence (DAPI-normalised), per-plate z-score; higher = higher phospho-S6 signal (less pathway suppression). Conditions: 24 h. Here is the method:
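GPCR-targeted compound library (MedChemExpress HY-L006) tested on MDA-MB-468 PTEN-null TNBC cells in 384-well plates at 0.1, 1 or 10 uM, combined with vehicle, GDC0941 450 nM or lapatinib 1 uM, for 24 h. Phospho-S6 (S240/244) immunofluorescence normalised to DAPI and expressed as a per-plate z-score; values are the mean of biological triplicates.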

Regarding `CCNC1(C(N)=O)CCN(c2ncnc3c2nc(-c2ccccc2Cl)n3-c2ccc(Cl)cc2)CC1` [Otenabant] (compound 10 µM), the “phospho-S6 immunofluorescence (z-score)” value is -1.75 (co-treatment: GDC0941 450 nM), -2.03 (co-treatment: lapatinib 1 uM) and -0.02 (co-treatment: vehicle).

With `CC(C)C[C@H](NC(=O)CNC(=O)[C@H](Cc1ccc(O)cc1)NC(=O)[C@H](CO)NC(=O)[C@H](Cc1c[nH]c2ccccc12)NC(=O)[C@H](Cc1cnc[nH]1)NC(=O)[C@@H]1CCC(=O)N1)C(=O)N[C@@H](CCCNC(=N)N)C(=O)N1CCC[C@H]1C(=O)NCC(N)=O` [Gonadorelin (acetate)] (compound 10 µM), the “phospho-S6 immunofluorescence (z-score)” value by setting is: (co-treatment: GDC0941 450 nM) -0.45; (co-treatment: lapatinib 1 uM) 0.57; (co-treatment: vehicle) 0.07.

Turning to `CC(C)(Cc1nc(-c2ccc(O)cn2)no1)C(=O)NC1=C(C(=O)O)CCCC1` (compound 10 µM), the “phospho-S6 immunofluorescence (z-score)” value came out at 0.73 (co-treatment: GDC0941 450 nM), 0.37 (co-treatment: lapatinib 1 uM) and 1.12 (co-treatment: vehicle).

Take `OCc1cc(C(O)CNCCCCCCOCCCCc2ccccc2)ccc1O` (stereo not drawn) [Salmeterol (xinafoate)] (compound 10 µM): the “phospho-S6 immunofluorescence (z-score)” value (co-treatment: GDC0941 450 nM) turned out to be 1.01, the “phospho-S6 immunofluorescence (z-score)” value (co-treatment: lapatinib 1 uM) was -2.27 and the “phospho-S6 immunofluorescence (z-score)” value (co-treatment: vehicle) came out at 2.28.

Take `C[C@H](CCC(=O)O)[C@H]1CC[C@H]2[C@@H]3CC[C@@H]4C[C@H](O)CC[C@]4(C)[C@H]3C[C@H](O)[C@]12C` [Deoxycholic acid] (compound 10 µM): the “phospho-S6 immunofluorescence (z-score)” value was 0.02 (co-treatment: GDC0941 450 nM), 0.6 (co-treatment: lapatinib 1 uM) and -0.17 (co-treatment: vehicle).

Take `CN(C)CC1CCOC1(c1ccccc1)c1ccccc1` (stereo not drawn) [AVex-73 hydrochloride] (compound 10 µM): the “phospho-S6 immunofluorescence (z-score)” value by setting is: (co-treatment: GDC0941 450 nM) -0.82; (co-treatment: lapatinib 1 uM) -1.17; (co-treatment: vehicle) 0.2.

For `O=C(Nc1ccc([N+](=O)[O-])cc1O)Nc1ccccc1Br` (compound 10 µM), the “phospho-S6 immunofluorescence (z-score)” value is, setting by setting: (co-treatment: GDC0941 450 nM) -1.44; (co-treatment: lapatinib 1 uM) 0.89; (co-treatment: vehicle) -0.39.

Consider `CC(=O)OCC(=O)[C@@]1(O)CC[C@H]2[C@@H]3CCC4=CC(=O)CC[C@]4(C)[C@H]3C(=O)C[C@@]21C` [Cortisone (acetate)] (compound 10 µM), for which the “phospho-S6 immunofluorescence (z-score)” value reads like this: (co-treatment: GDC0941 450 nM) 0.51; (co-treatment: lapatinib 1 uM) 1.06; (co-treatment: vehicle) 0.93.

As for `COc1ccccc1OCCNCC(O)COc1cccc2[nH]c3ccccc3c12` (stereo not drawn) [Carvedilol] (compound 10 µM), the “phospho-S6 immunofluorescence (z-score)” value reads like this: (co-treatment: GDC0941 450 nM) -4.07; (co-treatment: lapatinib 1 uM) -4.63; (co-treatment: vehicle) -3.59.

Turning to `NCCc1c[nH]cn1` [Histamine (phosphate)] (compound 10 µM), the “phospho-S6 immunofluorescence (z-score)” value (co-treatment: GDC0941 450 nM) is -0.41, the “phospho-S6 immunofluorescence (z-score)” value (co-treatment: lapatinib 1 uM) is -0.13 and the “phospho-S6 immunofluorescence (z-score)” value (co-treatment: vehicle) turned out to be 0.1.

For `C[C@]12C=CC(=O)C=C1CC[C@@H]1[C@@H]2C(=O)C[C@@]2(C)[C@H]1CC[C@]2(O)C(=O)CO` [Prednisone] (compound 10 µM), the “phospho-S6 immunofluorescence (z-score)” value is, setting by setting: (co-treatment: GDC0941 450 nM) 0.55; (co-treatment: lapatinib 1 uM) 1.24; (co-treatment: vehicle) 0.94.
